# Reference: paper PMC7862700, “An all-to-all approach to the identification of sequence-specific readers for epigenetic DNA modifications on cytosine”
# How the values were obtained:
# Assay in all cases: DAPPL (digital affinity profiling via proximity ligation, sequencing); 10 mM Tris-HCl pH 7.5, 50 mM NaCl, 1 mM DTT, 4% glycerol, room temperature, 30 min; GST-TFs on glutathione beads, 16-mer random dsDNA library, 0.1% formaldehyde crosslink after washing; high values mean tight binding
# Settings in all cases: protein: recombinant; tags: N-terminal GST; dsDNA, one strand shown
# ELK1 = target: T1, ELK1 (Homo sapiens, UniProt P19419 1-428)
# T1 sequence: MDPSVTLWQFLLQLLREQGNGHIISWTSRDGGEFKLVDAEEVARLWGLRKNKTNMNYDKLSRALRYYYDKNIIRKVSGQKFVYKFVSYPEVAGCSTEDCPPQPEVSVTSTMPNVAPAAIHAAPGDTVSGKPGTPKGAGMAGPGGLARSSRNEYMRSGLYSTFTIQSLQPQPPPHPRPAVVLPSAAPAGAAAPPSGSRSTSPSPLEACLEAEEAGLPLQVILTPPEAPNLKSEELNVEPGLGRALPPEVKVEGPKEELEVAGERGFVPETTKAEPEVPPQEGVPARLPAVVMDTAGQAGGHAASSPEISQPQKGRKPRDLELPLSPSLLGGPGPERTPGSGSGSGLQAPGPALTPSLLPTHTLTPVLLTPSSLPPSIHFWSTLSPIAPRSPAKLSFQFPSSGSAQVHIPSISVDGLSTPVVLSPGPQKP
# In short: (§1)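 Beads coated with glutathione captured GST-fused human transcription factors that had been expressed in yeast, and the factors were then given DNA barcodes and pooled with a tag-only sample. The pools were incubated with 200 nmole of a random double-stranded 16-mer DNA library in Tris/NaCl/DTT/glycerol buffer for 30 min at room temperature, washed, crosslinked with 0.1% formaldehyde and proximity-ligated with BsaI/T4 ligase at 37 °C for 1 h. PCR amplification and Illumina NextSeq500 sequencing came last. Binding signal is each hexamer's read frequency for a factor divided by its frequency for the tag-only sample.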
# GABPA = target: T2, GABPA (Homo sapiens, UniProt Q06546 1-454)
# T2 sequence: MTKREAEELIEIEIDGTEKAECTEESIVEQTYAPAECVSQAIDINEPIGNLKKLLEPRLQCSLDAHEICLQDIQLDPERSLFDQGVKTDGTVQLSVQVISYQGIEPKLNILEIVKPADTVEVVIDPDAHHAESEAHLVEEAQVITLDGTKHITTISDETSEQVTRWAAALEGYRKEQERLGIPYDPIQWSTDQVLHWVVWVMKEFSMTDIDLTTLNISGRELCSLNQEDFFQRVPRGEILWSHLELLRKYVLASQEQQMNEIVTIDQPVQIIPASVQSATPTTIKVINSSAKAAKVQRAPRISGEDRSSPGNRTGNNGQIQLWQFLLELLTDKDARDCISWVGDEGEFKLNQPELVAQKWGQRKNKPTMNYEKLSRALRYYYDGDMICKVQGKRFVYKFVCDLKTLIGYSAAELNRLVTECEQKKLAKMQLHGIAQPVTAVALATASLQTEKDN
# In short: as §1
# ERG = target: T3, ERG (Homo sapiens, UniProt P11308 1-479)
# T3 sequence: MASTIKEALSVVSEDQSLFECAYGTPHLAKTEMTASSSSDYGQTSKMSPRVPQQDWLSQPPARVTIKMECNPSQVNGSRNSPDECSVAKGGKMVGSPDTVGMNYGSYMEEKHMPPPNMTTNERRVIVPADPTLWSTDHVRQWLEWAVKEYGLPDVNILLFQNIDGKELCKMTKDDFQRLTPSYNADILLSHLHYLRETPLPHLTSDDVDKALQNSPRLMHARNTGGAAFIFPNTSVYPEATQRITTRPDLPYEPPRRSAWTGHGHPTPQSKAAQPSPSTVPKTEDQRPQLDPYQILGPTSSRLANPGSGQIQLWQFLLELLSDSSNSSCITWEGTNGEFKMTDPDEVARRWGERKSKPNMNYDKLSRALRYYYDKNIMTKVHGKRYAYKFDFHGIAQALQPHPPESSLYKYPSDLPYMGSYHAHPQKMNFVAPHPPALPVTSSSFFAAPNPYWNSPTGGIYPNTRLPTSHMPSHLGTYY
# In short: as §1
# ELF1 = ELF1 (Homo sapiens, UniProt P32519 1-619)
# In short: as §1
# SPIB = SPIB (Homo sapiens, UniProt Q01892 1-262)
# In short: as §1
# ELK3 = target: T4, ELK3 (Homo sapiens, UniProt P41970 1-407)
# T4 sequence: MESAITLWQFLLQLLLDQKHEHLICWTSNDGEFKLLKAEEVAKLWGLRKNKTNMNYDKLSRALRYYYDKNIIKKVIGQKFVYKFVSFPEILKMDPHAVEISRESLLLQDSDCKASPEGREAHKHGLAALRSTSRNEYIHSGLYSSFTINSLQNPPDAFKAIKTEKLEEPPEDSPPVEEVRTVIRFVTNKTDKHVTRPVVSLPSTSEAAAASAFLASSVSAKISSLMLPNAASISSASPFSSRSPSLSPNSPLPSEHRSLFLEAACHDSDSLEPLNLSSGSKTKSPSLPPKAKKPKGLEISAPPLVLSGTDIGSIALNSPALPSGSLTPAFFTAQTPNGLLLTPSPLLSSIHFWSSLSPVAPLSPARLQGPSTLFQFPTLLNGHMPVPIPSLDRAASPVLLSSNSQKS
# In short: as §1
# SPIC = target: T5, SPIC (Homo sapiens, UniProt Q8N5J4 1-248)
# T5 sequence: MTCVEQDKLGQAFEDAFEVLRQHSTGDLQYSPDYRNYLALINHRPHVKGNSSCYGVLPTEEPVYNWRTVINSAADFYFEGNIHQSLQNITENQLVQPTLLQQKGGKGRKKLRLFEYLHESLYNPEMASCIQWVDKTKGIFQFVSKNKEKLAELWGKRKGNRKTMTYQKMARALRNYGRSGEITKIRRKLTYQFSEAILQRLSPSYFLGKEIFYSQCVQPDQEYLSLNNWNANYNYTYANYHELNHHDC
# In short: as §1
# ELF4 = ELF4 (Homo sapiens, UniProt Q99607 1-663)
# In short: as §1
# ELK4 = target: T6, ELK4 (Homo sapiens, UniProt P28324-2 1-405)
# T6 sequence: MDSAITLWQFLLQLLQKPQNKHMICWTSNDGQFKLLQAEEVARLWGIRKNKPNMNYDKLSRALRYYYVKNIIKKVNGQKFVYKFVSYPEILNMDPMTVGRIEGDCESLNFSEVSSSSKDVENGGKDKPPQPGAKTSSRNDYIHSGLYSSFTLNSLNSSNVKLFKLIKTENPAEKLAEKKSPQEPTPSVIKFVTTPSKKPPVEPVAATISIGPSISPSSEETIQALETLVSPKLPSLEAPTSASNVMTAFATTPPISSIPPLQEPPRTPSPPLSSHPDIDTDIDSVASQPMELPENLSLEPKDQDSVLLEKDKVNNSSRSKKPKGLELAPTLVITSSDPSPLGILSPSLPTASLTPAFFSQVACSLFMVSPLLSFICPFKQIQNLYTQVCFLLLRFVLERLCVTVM
# In short: as §1
# ELF3 = target: T7, ELF3 (Homo sapiens, UniProt P78545 1-371)
# T7 sequence: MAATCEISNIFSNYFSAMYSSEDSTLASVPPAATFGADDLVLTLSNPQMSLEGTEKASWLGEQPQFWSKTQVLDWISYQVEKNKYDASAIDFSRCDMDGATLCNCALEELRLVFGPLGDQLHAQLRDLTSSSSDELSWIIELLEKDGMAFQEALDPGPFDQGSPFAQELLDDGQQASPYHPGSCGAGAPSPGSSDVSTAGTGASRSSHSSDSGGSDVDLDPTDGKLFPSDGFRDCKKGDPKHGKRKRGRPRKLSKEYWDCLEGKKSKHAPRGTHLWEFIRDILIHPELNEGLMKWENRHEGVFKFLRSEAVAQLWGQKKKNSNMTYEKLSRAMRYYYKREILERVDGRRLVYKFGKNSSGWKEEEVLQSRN
# In short: as §1
# ETV1 = ETV1 (Homo sapiens, UniProt P50549 1-477)
# In short: as §1
# ERF = target: T8, ERF (Homo sapiens, UniProt P50548 1-548)
# T8 sequence: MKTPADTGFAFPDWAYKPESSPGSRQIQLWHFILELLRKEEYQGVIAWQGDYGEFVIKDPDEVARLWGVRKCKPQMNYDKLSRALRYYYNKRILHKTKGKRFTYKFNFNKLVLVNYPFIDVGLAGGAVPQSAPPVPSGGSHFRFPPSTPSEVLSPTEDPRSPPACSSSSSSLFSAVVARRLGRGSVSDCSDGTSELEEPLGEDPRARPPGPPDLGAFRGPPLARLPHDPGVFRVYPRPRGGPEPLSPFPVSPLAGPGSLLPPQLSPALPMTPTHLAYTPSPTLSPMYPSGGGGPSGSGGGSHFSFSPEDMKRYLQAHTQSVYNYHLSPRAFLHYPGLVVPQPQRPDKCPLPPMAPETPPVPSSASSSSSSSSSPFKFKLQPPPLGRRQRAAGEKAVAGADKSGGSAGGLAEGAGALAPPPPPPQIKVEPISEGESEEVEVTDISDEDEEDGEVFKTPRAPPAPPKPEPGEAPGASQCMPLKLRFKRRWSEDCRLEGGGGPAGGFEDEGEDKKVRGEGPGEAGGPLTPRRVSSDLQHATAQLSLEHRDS
# In short: as §1
# ETV3L = target: T9, ETV3L (Homo sapiens, UniProt Q6ZN32 1-361)
# T9 sequence: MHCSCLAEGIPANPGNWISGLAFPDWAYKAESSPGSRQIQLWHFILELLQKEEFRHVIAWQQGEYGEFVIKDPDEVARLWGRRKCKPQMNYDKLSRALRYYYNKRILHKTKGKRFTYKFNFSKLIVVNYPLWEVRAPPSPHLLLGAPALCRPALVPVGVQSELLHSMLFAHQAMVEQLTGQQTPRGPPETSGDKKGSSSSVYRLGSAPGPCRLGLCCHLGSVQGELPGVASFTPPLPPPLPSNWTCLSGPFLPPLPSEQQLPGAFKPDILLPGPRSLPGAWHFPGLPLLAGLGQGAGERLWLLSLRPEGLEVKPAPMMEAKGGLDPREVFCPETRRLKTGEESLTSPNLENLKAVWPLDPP
# In short: as §1
# ETS2 = target: T10, ETS2 (Homo sapiens, UniProt P15036 1-469)
# T10 sequence: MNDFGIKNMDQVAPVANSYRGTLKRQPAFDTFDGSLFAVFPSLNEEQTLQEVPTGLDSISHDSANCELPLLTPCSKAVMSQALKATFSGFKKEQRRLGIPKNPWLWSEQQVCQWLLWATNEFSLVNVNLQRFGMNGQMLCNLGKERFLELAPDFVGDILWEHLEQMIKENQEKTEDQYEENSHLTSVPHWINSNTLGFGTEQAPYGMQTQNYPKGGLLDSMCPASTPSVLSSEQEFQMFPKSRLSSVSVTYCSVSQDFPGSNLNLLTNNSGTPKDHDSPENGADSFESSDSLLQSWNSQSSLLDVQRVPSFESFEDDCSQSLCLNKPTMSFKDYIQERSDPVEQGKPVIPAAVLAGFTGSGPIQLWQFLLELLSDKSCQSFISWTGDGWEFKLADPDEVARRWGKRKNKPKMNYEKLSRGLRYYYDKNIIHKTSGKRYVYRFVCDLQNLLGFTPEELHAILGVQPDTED
# In short: as §1
# SPDEF = target: T11, SPDEF (Homo sapiens, UniProt O95238 1-335)
# T11 sequence: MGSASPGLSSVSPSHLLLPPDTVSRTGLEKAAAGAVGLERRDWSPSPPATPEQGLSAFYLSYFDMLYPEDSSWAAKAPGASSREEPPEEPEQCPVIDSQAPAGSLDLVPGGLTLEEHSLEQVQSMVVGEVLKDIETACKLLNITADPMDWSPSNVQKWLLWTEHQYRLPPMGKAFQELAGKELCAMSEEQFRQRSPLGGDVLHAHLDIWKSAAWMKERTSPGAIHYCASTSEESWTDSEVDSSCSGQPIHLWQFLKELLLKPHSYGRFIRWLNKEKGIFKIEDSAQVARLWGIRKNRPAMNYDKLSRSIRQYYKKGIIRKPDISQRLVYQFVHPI
# In short: as §1
# ETV7 = target: T12, ETV7 (Homo sapiens, UniProt Q9Y603 1-341)
# T12 sequence: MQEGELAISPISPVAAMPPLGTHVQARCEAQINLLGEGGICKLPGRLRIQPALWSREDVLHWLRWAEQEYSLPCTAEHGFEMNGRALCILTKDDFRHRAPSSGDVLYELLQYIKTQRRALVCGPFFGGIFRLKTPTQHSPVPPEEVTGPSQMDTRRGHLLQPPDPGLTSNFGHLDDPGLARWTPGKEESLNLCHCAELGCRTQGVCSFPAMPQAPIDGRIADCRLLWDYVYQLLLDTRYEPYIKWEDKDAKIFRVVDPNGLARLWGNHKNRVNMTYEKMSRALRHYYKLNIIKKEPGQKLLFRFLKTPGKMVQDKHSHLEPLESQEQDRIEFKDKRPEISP
# In short: as §1
# ETV3 = target: T13, ETV3 (Homo sapiens, UniProt P41162-2 1-143)
# T13 sequence: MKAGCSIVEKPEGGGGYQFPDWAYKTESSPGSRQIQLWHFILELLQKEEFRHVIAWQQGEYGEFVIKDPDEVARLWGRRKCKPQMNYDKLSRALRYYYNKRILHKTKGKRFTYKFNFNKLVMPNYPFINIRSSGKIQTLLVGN
# In short: as §1
# ETV6 = ETV6 (Homo sapiens, UniProt P41212 1-452)
# In short: as §1
# Chain of ELF4 (Q99607 whole entry): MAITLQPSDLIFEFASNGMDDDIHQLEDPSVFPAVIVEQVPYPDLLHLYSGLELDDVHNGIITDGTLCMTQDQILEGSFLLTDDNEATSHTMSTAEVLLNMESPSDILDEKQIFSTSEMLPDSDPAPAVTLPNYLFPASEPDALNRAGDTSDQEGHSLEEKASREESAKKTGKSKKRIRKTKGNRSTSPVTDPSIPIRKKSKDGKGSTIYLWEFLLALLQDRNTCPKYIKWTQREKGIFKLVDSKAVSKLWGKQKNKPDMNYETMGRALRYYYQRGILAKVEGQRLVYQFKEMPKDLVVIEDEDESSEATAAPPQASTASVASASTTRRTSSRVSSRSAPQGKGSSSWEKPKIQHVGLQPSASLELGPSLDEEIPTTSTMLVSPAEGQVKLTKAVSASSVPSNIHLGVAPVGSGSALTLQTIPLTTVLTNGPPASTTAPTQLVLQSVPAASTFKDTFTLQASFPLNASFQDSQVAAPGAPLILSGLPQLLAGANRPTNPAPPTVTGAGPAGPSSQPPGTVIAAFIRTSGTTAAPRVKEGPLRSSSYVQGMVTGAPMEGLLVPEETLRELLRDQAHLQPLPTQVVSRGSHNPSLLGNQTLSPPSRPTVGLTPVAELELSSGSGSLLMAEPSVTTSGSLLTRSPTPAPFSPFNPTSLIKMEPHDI
# Chain of SPIB (Q01892 whole entry): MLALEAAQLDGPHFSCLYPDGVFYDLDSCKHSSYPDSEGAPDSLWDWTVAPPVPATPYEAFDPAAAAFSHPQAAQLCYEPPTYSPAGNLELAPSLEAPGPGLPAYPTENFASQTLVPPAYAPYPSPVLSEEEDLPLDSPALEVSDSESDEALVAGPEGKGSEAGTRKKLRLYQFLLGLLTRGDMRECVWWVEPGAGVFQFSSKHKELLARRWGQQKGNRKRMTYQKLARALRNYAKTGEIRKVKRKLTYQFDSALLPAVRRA
# Chain of ETV6 (P41212 whole entry): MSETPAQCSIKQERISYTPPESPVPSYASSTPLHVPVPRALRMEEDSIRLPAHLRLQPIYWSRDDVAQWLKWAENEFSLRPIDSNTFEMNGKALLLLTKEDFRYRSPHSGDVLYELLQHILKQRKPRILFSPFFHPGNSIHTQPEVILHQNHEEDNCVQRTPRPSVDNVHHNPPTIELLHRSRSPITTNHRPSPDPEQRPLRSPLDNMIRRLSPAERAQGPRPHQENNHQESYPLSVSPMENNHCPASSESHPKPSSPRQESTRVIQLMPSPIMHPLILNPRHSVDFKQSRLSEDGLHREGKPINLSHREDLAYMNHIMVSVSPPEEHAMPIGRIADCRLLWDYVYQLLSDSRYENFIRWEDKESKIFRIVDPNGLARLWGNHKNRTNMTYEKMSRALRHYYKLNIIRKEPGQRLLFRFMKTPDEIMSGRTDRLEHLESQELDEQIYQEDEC
# Chain of ETV1 (P50549 whole entry): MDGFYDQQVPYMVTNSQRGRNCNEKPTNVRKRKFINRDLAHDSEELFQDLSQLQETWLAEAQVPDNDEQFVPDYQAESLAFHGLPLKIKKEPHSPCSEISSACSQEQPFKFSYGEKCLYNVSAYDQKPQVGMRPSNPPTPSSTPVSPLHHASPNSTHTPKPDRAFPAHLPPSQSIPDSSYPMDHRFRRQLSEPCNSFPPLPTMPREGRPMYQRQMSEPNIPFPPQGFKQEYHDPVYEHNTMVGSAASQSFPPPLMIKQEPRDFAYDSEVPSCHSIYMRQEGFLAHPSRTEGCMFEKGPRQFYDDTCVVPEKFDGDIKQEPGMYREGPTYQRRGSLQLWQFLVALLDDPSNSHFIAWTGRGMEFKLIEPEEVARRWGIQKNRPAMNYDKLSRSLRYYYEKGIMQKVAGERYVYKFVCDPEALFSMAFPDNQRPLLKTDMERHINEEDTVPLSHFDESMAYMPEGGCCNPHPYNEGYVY
# Chain of ELF1 (P32519 whole entry): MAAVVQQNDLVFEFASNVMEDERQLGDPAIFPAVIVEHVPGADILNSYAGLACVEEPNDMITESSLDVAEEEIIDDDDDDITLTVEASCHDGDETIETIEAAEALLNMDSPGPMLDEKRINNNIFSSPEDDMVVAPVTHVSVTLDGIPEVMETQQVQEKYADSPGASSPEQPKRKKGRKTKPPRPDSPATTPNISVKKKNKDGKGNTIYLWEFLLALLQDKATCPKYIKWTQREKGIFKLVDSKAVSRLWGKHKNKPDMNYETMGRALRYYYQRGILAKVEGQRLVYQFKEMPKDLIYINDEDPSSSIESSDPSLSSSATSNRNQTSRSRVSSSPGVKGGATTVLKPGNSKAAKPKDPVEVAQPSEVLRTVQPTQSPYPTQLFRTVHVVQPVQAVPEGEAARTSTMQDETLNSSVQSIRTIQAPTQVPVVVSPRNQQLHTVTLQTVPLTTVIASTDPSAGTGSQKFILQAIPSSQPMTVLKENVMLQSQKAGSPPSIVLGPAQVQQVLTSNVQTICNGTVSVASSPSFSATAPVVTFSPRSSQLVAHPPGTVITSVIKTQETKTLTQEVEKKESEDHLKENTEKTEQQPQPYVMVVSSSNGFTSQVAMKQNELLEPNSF
sequence,measurement,setting,value
ATAAGA,binding signal,ELK1,"1.12 fold enrichment (6-mer frequency, TF over GST control)"
same,binding signal,GABPA,"1.08 fold enrichment (6-mer frequency, TF over GST control)"
same,binding signal,ERG,"1.11 fold enrichment (6-mer frequency, TF over GST control)"
same,binding signal,ELF1,"1.04 fold enrichment (6-mer frequency, TF over GST control)"
same,binding signal,SPIB,"1.04 fold enrichment (6-mer frequency, TF over GST control)"
same,binding signal,ELK3,"1.13 fold enrichment (6-mer frequency, TF over GST control)"
same,binding signal,SPIC,"1.03 fold enrichment (6-mer frequency, TF over GST control)"
same,binding signal,ELF4,"1.06 fold enrichment (6-mer frequency, TF over GST control)"
same,binding signal,ELK4,"1.11 fold enrichment (6-mer frequency, TF over GST control)"
same,binding signal,ELF3,"1.04 fold enrichment (6-mer frequency, TF over GST control)"
same,binding signal,ETV1,"1.1 fold enrichment (6-mer frequency, TF over GST control)"
same,binding signal,ERF,"1.14 fold enrichment (6-mer frequency, TF over GST control)"
same,binding signal,ETV3L,"1.05 fold enrichment (6-mer frequency, TF over GST control)"
same,binding signal,ETS2,"1.09 fold enrichment (6-mer frequency, TF over GST control)"
same,binding signal,SPDEF,"1.15 fold enrichment (6-mer frequency, TF over GST control)"
same,binding signal,ETV7,"1.04 fold enrichment (6-mer frequency, TF over GST control)"
same,binding signal,ETV3,"1.07 fold enrichment (6-mer frequency, TF over GST control)"
same,binding signal,ETV6,"1.07 fold enrichment (6-mer frequency, TF over GST control)"
